Several values for one entry are separate records, joined by “and”; a condition that tells them apart may be missing. Equal values may be shown once. Inconclusive results are not listed. A structure can be active in one record and inactive in another. Activity calls are given as the source filed them. How the source made its calls, unless noted: active means hit-call score of the fitted dose curve at least 0.9, where 1 is the maximum; inactive means score below 0.9.
Assays:
[1] = biological target: human RAR-related Orphan Receptor gamma (RORg), RORC (gene 6097) (UniProt P51449); assay: ATG_RORg_TRANS: Attagene TRANS-FACTORIAL HepG2 Assay for human RAR-related Orphan Receptor gamma (RORg) (AID 2283011; active means hit-call score of the fitted dose curve at least 0.9, where 1 is the maximum)
Outline: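 Transient MRTU transfection of HepG2 (TRANS format, exogenous NR-Gal4 chimera). 24 h dosing. Total RNA → oligo(dT) RT → PCR → 6-FAM labelling → HpaI cut → CE. Gain vs DMSO.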

[2] = biological target: Retinoic acid receptor RXR-alpha (Homo sapiens) (UniProt P19793); assay: ATG_RXRa_TRANS: Attagene TRANS-FACTORIAL HepG2 Assay for human Retinoid X Receptor alpha (RXRa) (AID 2283012; active means hit-call score of the fitted dose curve at least 0.9, where 1 is the maximum)
Outline: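 Cells (HepG2) carried transiently transfected GAL4-responsive reporter units. Following a 24 h chemical incubation, reporter mRNA induction was read via RT-PCR fragment analysis; DMSO served as negative control and baseline.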

[3] = biological target: human Thyroid Receptor alpha (THRa1), THRA (gene 7067) (UniProt P10827); assay: ATG_THRa1_TRANS: Attagene TRANS-FACTORIAL HepG2 Assay for human Thyroid Receptor alpha (THRa1) (AID 2283014; active means hit-call score of the fitted dose curve at least 0.9, where 1 is the maximum)
Outline: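 Transient HepG2 transfection, NR-Gal4 chimera driving GAL4-UAS reporters; 24 h compound exposure; total RNA, oligo(dT) RT, PCR, fluorescent primer extension, capillary electrophoresis. Upward direction vs DMSO control.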

[4] = read-out: E-selectin (Homo sapiens) (UniProt P16581); assay: BSK_3C_Eselectin: BioMAP Diversity Plus: 3C Assay for Eselectin Biomarker Activity (AID 2283015); conditions: primary human endothelial cells (HUVEC); actives raise or lower the signal
Outline: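 HUVEC, 3C stimulation; compound exposure 24 h; E-selectin by ELISA; gain- or loss-of-signal fitted bidirectionally vs DMSO baseline.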

[5] = read-out: Interleukin-1 alpha (IL1a), IL1A (gene 3552); assay: BSK_BE3C_IL1a: BioMAP Diversity Plus: BE3C Assay for Interleukin-1 alpha (IL1a) Biomarker Activity (AID 2283016); conditions: primary human bronchial epithelial cells; actives raise or lower the signal
Outline: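 Cultures of primary human bronchial epithelial cells receive test chemical. After 24 h, IL-1a is quantified by ELISA, while parallel wells are fixed in TCA and SRB-stained for total protein. Changes in either direction are fitted relative to DMSO.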

[6] = read-out: Monocyte Chemoattractant Protein-1 (MCP1), CCL2 (gene 6347); assay: BSK_3C_MCP1: BioMAP Diversity Plus: 3C Assay for Monocyte Chemoattractant Protein-1 (MCP1) Biomarker Activity (AID 2283017); conditions: primary human endothelial cells (HUVEC); actives raise or lower the signal
Outline: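 HUVEC, 3C system; 24 h chemical exposure; MCP-1 by ELISA; bidirectional curve fit vs DMSO baseline.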

[7] = read-out: Monocyte Chemoattractant Protein-1 (MCP1), CCL2 (gene 6347); assay: BSK_4H_MCP1: BioMAP Diversity Plus: 4H Assay for Monocyte Chemoattractant Protein-1 (MCP1) Biomarker Activity (AID 2283018); conditions: primary human endothelial cells (HUVEC); actives raise or lower the signal
Outline: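 Readout: MCP-1 ELISA on compound-treated HUVEC, sampled 24 h post-dosing. Baseline and negative control DMSO; bidirectional fit. Overt toxicity checked alongside by sulforhodamine B protein staining at time of biomarker measurement.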

[8] = read-out: Human Leukocyte Antigen - DR isotype (HLADR), HLA-DRA (gene 3122); assay: BSK_3C_HLADR: BioMAP Diversity Plus: 3C Assay for Human Leukocyte Antigen - DR isotype (HLADR) Biomarker Activity (AID 2283019); conditions: primary human endothelial cells (HUVEC); actives raise or lower the signal
Outline: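 HUVEC, 3C stimulation, 24 h post-dose; HLA-DR by ELISA; bidirectional curve fit vs DMSO baseline; gain or loss of signal scored.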

[9] = read-out: Interleukin-8 (IL8), CXCL8 (gene 3576); assay: BSK_3C_IL8: BioMAP Diversity Plus: 3C Assay for Interleukin-8 (IL8) Biomarker Activity (AID 2283020); conditions: primary human endothelial cells (HUVEC); actives raise or lower the signal
Outline: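 Human vascular endothelial cells (umbilical vein) in the 3C system; IL-8 level detected by ELISA at 24 h post-dose, with DMSO as baseline.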

[10] = biological target: human Retinoid X Receptor beta (RXRb), RXRB (gene 6257) (UniProt P28702); assay: ATG_RXRb_TRANS: Attagene TRANS-FACTORIAL HepG2 Assay for human Retinoid X Receptor beta (RXRb) (AID 2283013; active means hit-call score of the fitted dose curve at least 0.9, where 1 is the maximum)
Outline: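 Multiplexed TRANS reporter assay in HepG2; 24 h dosing; reporter mRNA by RT-PCR/CE fluorescence; gain-of-signal relative to DMSO.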

Measured: AC50

Chain of human Retinoid X Receptor beta (RXRb), RXRB (gene 6257) (P28702 whole entry, looked up): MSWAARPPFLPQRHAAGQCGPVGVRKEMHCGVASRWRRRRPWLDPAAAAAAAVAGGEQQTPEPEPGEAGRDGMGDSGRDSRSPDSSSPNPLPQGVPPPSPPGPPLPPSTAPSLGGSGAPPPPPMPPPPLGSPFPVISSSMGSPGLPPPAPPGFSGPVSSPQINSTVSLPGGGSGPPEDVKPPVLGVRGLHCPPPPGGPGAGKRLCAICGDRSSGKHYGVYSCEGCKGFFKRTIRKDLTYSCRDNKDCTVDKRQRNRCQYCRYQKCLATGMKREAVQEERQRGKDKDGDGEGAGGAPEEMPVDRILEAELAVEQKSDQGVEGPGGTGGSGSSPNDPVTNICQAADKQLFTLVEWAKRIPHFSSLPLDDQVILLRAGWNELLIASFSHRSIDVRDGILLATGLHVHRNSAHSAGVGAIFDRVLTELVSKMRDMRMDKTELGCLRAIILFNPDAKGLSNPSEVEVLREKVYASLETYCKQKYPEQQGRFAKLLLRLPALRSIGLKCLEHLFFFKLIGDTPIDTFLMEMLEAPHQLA
Chain of E-selectin (Homo sapiens) (P16581 whole entry, looked up): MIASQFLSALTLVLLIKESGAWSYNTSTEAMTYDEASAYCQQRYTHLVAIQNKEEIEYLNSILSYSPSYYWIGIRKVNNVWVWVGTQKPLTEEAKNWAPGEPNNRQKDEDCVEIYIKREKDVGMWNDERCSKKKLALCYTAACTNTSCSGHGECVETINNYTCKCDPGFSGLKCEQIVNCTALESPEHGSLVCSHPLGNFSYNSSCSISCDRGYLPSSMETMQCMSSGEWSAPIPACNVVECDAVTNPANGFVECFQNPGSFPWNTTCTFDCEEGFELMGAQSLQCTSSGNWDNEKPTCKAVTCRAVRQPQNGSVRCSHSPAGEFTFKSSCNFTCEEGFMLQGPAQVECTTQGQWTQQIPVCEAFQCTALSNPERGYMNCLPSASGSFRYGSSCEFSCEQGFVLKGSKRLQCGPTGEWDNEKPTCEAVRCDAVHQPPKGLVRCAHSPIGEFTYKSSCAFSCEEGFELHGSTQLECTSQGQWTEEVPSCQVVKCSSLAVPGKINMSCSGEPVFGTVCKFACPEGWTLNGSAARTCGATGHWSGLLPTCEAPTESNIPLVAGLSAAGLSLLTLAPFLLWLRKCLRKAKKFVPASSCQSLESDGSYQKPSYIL
Chain of human Thyroid Receptor alpha (THRa1), THRA (gene 7067) (P10827 whole entry, looked up, the tested form may be a part): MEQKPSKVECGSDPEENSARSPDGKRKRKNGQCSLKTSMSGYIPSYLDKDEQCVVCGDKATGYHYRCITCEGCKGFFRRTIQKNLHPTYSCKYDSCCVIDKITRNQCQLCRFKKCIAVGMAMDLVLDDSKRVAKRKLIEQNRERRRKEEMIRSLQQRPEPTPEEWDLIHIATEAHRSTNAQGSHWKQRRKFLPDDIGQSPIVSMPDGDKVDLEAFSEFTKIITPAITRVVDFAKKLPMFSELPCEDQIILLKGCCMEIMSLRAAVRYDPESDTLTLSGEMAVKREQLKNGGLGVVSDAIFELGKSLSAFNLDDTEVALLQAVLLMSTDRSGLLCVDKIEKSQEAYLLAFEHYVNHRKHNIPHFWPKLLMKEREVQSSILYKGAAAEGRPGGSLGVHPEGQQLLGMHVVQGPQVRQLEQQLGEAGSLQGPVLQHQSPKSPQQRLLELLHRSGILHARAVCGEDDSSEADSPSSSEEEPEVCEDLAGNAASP
Chain of Retinoic acid receptor RXR-alpha (Homo sapiens) (P19793 whole entry, looked up, the tested form may be a part): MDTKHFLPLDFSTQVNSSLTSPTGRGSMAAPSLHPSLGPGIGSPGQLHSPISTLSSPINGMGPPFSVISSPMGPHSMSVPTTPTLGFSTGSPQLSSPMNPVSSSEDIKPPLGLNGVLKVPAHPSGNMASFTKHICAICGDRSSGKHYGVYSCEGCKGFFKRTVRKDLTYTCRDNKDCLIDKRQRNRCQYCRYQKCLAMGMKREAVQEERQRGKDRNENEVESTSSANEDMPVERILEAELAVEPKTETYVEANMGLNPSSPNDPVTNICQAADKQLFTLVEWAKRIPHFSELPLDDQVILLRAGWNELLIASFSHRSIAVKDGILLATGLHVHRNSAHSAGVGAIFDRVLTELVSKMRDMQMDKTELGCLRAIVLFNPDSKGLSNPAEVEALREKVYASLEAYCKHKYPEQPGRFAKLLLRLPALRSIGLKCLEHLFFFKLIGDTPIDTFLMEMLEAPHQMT
Chain of human RAR-related Orphan Receptor gamma (RORg), RORC (gene 6097) (P51449 whole entry, looked up, the tested form may be a part): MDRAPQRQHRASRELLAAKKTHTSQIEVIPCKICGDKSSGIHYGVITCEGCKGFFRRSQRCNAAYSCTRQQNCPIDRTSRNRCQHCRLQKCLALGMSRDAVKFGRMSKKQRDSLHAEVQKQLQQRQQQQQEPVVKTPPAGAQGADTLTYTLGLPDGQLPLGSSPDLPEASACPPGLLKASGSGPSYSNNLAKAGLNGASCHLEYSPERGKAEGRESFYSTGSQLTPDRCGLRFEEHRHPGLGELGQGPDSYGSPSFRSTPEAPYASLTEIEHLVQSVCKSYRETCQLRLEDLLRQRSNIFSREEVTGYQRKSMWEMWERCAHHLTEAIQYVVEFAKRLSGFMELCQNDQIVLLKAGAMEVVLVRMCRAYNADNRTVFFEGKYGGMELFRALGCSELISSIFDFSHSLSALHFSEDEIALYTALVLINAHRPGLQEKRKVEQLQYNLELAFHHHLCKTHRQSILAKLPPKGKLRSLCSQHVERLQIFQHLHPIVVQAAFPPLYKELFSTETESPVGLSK

O=C1OC2(c3ccccc31)c1cc(I)c(O)c(I)c1Oc1c2cc(I)c(O)c1I
active: [4] 5.74 µM | [5] 4.58 µM | [6] 6.03 µM | [7] 4.8 µM | [8] 6.51 µM
inactive: [1] | [2] | [3] | [9]

CC[N+](CC)(CC)Cc1ccccc1
not listed: [3] | [4]
inactive: all other assays above

CCC(C)c1ccccc1O (centres undefined)
active: [10] 72.8 µM
not listed: [3]
inactive: all other assays above

CCCCC=O
not listed: [3] | [4]
inactive: all other assays above

O=C(O)CN(CCCN(CC(=O)O)CC(=O)O)CC(=O)O
inactive: [1] | [2] | [3]

CC1CNCC(C)O1 (centres undefined)
inactive: [1] | [2] | [10] | [3]

O=C(Nc1ccc(Cl)c(Cl)c1)c1cc(Cl)cc(Cl)c1O
inactive: [1] | [2] | [10]
active: [3] 1.35 µM

OCC(F)(F)C(F)(F)C(F)(F)C(F)(F)C(F)(F)C(F)(F)C(F)(F)C(F)(F)C(F)(F)C(F)(F)C(F)(F)F
not listed: [3]
inactive: all other assays above

c1cnc2c(c1)ccc1cccnc12
active: [3] 26.6 µM
inactive: [1] | [2] | [10] | [3]

C[C@]12CC[C@@H]3c4ccc(O)cc4CC[C@H]3[C@@H]1C[C@@H](O)[C@@H]2O
inactive: all assays above

CC(C)(C)C1CCCCC1O (centres undefined)
inactive: [1] | [2] | [3]

O=S(=O)(O)C(F)(F)C(F)(F)C(F)(F)C(F)(F)C(F)(F)C(F)(F)C(F)(F)C(F)(F)C(F)(F)C(F)(F)F
active: [5] 13.3 µM and 10.6 µM
not listed: [3] | [4]
inactive: all other assays above

OCCN1CN(CCO)CN(CCO)C1
active: [5] 4.12 µM | [6] 31.1 µM | [7] 35.5 µM | [8] 28 µM | [9] 29.2 µM
inactive: [1] | [2] | [10] | [3]

NS(=O)(=O)O
inactive: [1] | [2] | [10] | [3]

CC(C)(c1ccc(Oc2ccc(N)cc2)cc1)c1ccc(Oc2ccc(N)cc2)cc1
inactive: [1] | [2] | [10] | [3]

CCCCCCCCC1CCC(=O)O1 (centres undefined)
inactive: [1] | [2] | [10] | [3]

CCCCCCCCCCCCCCCCCC[N+](C)(C)Cc1ccccc1
inactive: [1] | [2] | [10]
active: [3] 50 µM | [5] 3.96 µM | [6] 0.716 µM | [7] 0.929 µM | [8] 0.515 µM | [9] 4.38 µM

O=C(OC(=O)C(F)(F)C(F)(F)F)C(F)(F)C(F)(F)F
inactive: [1] | [2] | [3]

O=c1cc(-c2ccccc2)oc2ccc3ccccc3c12
inactive: [1] | [2] | [10] | [3]

O=C(O)CCC(F)(F)C(F)(F)C(F)(F)C(F)(F)C(F)(F)C(F)(F)F
active: [10] 51.1 µM
not listed: [3] | [4]
inactive: all other assays above

CN(Cc1cnc2nc(N)nc(N)c2n1)c1ccc(C(=O)N[C@@H](CCC(=O)O)C(=O)O)cc1
not listed: [3] | [4]
inactive: all other assays above

CCCCCc1ccc(O)cc1
active: [10] 33.4 µM | [5] 23.8 µM | [6] 20 µM | [7] 9.34 µM | [8] 11.6 µM | [9] 11.3 µM
inactive: [1] | [2] | [3]

CCCCCCCCCCCC
inactive: [1] | [2] | [10] | [4] | [6] | [7] | [8] | [9]
active: [4] 20 µM | [5] 9.52 µM and 8.11 µM

C/C=C/C(=O)C1=C(C)CCCC1(C)C
inactive: [1] | [2] | [10] | [3]

O=P(O)(O)CCC(F)(F)C(F)(F)C(F)(F)C(F)(F)C(F)(F)C(F)(F)C(F)(F)C(F)(F)F
inactive: all assays above

FC(F)(F)C1(F)C(F)(F)C(F)(F)C(F)(F)C1(F)F
inactive: [1] | [2] | [3]

Reference: PubChem BioAssay (EPA / NIEHS)
